BoNT-F LC inh – BoNT/F light chain protease inhibitors, primary screen, biochemical, flow cytometry, MLPCN library. Botulinum neurotoxin type F light chain protease (Clostridium botulinum). Multiplex microsphere protease cleavage assay. inhibition, % at 10 µM. 0.22% of 360,000 active. AID 588497, 2011; in the data active means inhibition above about 35%, passing the limit was not always enough; inconclusive means no clear call, values can overlap the other calls; further: plate controls were buffer without enzyme for full effect and enzyme alone for no effect
Anthrax LF inh2 – Bacillus anthracis LF protease inhibitors, primary screen, biochemical, multiplex microsphere, MLPCN library. Lethal factor (Bacillus anthracis), P15917. inhibition, % at 10 µM. multiplex microsphere protease cleavage assay. 0.12% of 360,000 active. AID 588501, 2011; further: plate controls were buffer without enzyme for full effect and enzyme alone for no effect
3CLpro inhibitor – SARS-CoV 3CLpro protease inhibitors, primary screen, biochemical, quenched FRET; Replicase polyprotein 1ab (Severe acute respiratory syndrome coronavirus), P0C6X7; recombinant SARS-CoV 3CLpro, quenched FRET peptide cleavage; inhibition, % at 6 µM; 0.14% of 290,000 active; in the data active means inhibition above about 12%
BoNT A protease – BoNT/A light chain protease inhibitors, primary screen, biochemical, flow cytometry, MLPCN library; Botulinum neurotoxin type A light chain protease (Clostridium botulinum A str. ATCC 3502); multiplex microsphere protease substrate cleavage; inhibition, % at 10 µM; 0.17% of 360,000 active; further: plate controls were buffer without enzyme for full effect and enzyme alone for no effect
Bead autofluor – flagged as autofluorescent in microsphere protease counterscreen; 3.1% of 360,000 active; compound autofluorescence counterscreen, microsphere flow cytometry; active compounds read high; fluorescence intensity (test concentration not listed); AID 624483; in the data active means fluorescence intensity above about 16000; inconclusive means no clear call, values can overlap the other calls
CCHF vOTU inh – CCHFV vOTU protease inhibitors, primary screen, biochemical, Pep-AMC substrate, fluorescence; Crimean-Congo hemorrhagic fever virus L polyprotein viral ovarian tumor (vOTU) protease …; inhibition, % at 11.5 µM; 0.55% of 370,000 active; AID 651958, 2012; in the data active means inhibition above about 30%; further: 0% = vehicle wells with enzyme and 100% = no enzyme wells
Active calls of the source: *; ? = inconclusive; . = no result shown. A selection: hits, their analogues and other compounds. The true share with any hit is near 3.9%. Unless noted, no stated cut-off is given here; in the data, active means inhibition above about 30%; inconclusive means no clear call, values can overlap the other calls; inactive means below that.

SMILES | BoNT-F LC inh | Anthrax LF inh2 | 3CLpro inhibitor | BoNT A protease | Bead autofluor | CCHF vOTU inh
C=CC[C@H](CC(=O)N(CCO)Cc1ccccc1)C(=O)N[C@H](COC(=O)[C@H](CC=C)CC(=O)OC(C)(C)C)Cc1c[nH]c2ccccc12 | 1 | -6 | . | -1 | 3460 | 24
Cn1c(=O)c2c(ncn2Cc2ccc(Cl)c(Cl)c2)n(C)c1=O | 1 | -8 | -5 | ? | 19612* | -13
C=CCN(C(=O)[C@@H](C)[C@@H](O)c1ccc2ccccc2c1)c1ccccc1 | . | . | . | . | . | 8
CCOC(=O)Nc1cccc(OCC(=O)Nc2ccccc2OCC)c1 | -2 | -3 | 4 | -1 | 22734* | 0
C#CCN(Cc1ccco1)C(=O)c1nnc2c3ccccc3n(S(=O)(=O)c3ccc(C)cc3)c2n1 | . | . | . | . | . | -5
O=C(NCCN1CCN(C(=O)c2cccs2)CC1)c1cccs1 | 0 | 0 | 1 | 0 | 22034* | -10
Cc1ccc2c(c1)sc1nc(=O)n(-c3ccc(Cl)c(Cl)c3)c(=O)n12 | -5 | -2 | -1 | ? | 22447* | 0
O=C(Nc1ccc(Br)cc1)OC1CC2CC1[C@H]1CCCCN1[C@H]2Cc1ccccc1 (some centres undefined) | . | . | . | . | . | 4
COc1cccc(N)c1 | . | . | . | . | . | 0
COc1cccc(N2CCN(CC(=O)NCc3ccc(F)cc3)CC2)c1 | . | . | . | . | . | -4
CCCCN1C(=O)c2ccccc2C1C(=O)NC1CCCC1 (centres undefined) | 2 | -1 | 3 | 2 | 22700* | 7

Screens as filed in PubChem.
